PubChem BioAssay AID977606 (Broad Institute, 2014)
Screen size: about 1,500 compounds; about 430 (29%) were called active. The rule behind the calls is not given here. These entries were drawn from the full list. Results with a measured potency or affinity are listed apart.

test: insulin secretion activators without glucose, dose response, counter-screen for glucose-dependent insulin secretion activators, cell-based, INS-1E, Gaussia luciferase, luminescence, cherry-pick (AID 977606); settings: INS-1E Gaussia luciferase insulin secretion, no glucose, 100% = twice neutral-control luminescence; series mostly up to 35 µM

Compound	outcome
COc1ccc(C(=O)C2CCCN(Cc3cccn3-c3nccs3)C2)cc1OC (configuration not stated)	inactive
CN(C)C(=O)c1ccc(-c2ccc([C@@H]3[C@@H](CO)N4C(=O)CN(C(=O)C5CC5)C[C@@H]34)cc2)cc1	inactive
Cc1c(O)cnc2nn(-c3ccccc3)c(=N)n12	inactive
CCOC(=O)Cc1cc(=O)n2[nH]c(-c3ccc(C)cc3)cc2n1	inactive
CN(C)c1ccc(/C=N/NC(=O)c2ccccc2Cl)cc1	inactive
CC(C)Oc1ccc(Br)cc1C(=O)N/N=C/c1c[nH]c2ccccc12	inactive
CCNc1nc(Oc2ccc(C#N)cc2)cc(C(F)(F)F)n1	inactive
COc1ccc2oc(-c3ccncc3)cc(=O)c2c1	inactive
O=C(Nc1ccc2oc(-c3cccnc3)nc2c1)c1ccc2c(c1)OCCO2	inactive
O=C(Nc1ccc(NC(=O)c2cccs2)cc1)c1ccc2c(c1)OCO2	inactive
CCNc1nc(NCC)nc(N(C#N)C(C)C)n1	inactive
O=C(NC1CCCC1)c1ccc(Cl)c(S(=O)(=O)N2CCOCC2)c1	inactive
COc1ccc(C(=O)N2CCc3cc(OC)c(OC)cc3C2c2ccc(OC)c(OC)c2)cc1OC (configuration not stated)	inactive
O=C(NCc1cccnc1)c1cccc(S(=O)(=O)NCc2ccccc2)c1	inactive
COc1ccc(C(=O)Nc2ccccc2C(=O)NCc2cccnc2)cc1OC	inactive
Clc1ccc(-c2cc(CN3CCOCC3)no2)cc1	inactive
Cc1cc(C)n(CC(=O)n2c3ccccc3c3ccccc32)n1	inactive
O=C(c1cccs1)N(Cc1ccc(Cl)cc1)C1CCS(=O)(=O)C1 (configuration not stated)	inactive
COc1ccc(C(=O)OCC(=O)NC(=O)NC2CCCC2)cc1OC	inactive
O=C(Nc1ccccc1)Nc1nnc(-c2cccs2)s1	inactive
O=C(O)c1ccc(-n2nnnc2SCc2ccccc2F)cc1	inactive
O=C(c1ccco1)N(Cc1ccc(Cl)cc1)C1CCS(=O)(=O)C1 (configuration not stated)	inactive
O=C(COc1ccccc1Cl)NNC(=O)c1ccc2nc[nH]c2c1	inactive
COc1ccccc1N(CC(=O)NCC1CCCO1)C(=O)CNS(=O)(=O)c1ccc(Cl)cc1 (configuration not stated)	inactive

Compound	outcome
Cc1cc(C)cc(N(C(=O)C(F)(F)F)C(C(=O)NC2CCCCC2)c2cccs2)c1 (configuration not stated)	inactive
O=C(NCc1ccccn1)c1ccccc1OCc1ccc(Cl)cc1Cl	inactive
COc1ccc2oc(=O)c(C(=O)NCc3ccccn3)cc2c1	inactive
CC1CCC(NC(=O)C2COc3ccccc3O2)CC1 (configuration not stated)	inactive
CCCCOC(=O)c1cc(-c2ccc(/C=N/n3cnnc3)o2)ccc1Cl	inactive
C=CCc1ccc(OCCOc2ccc(/C=N/n3cnnc3)cc2OCC)c(OC)c1	inactive
N#Cc1c(-c2ccco2)cc(C2CC2)nc1N	inactive
COc1cc2c(cc1OC)C(Nc1ccccc1)=NC(C)(C)C2	inactive
O=C(NCC1(O)CCCCC1)C1CCC(=O)N(Cc2ccccc2F)C1 (configuration not stated)	inactive
NC1=NC(=O)C(Cc2ccc(F)cc2)S1 (configuration not stated)	inactive
COc1cc(OC)c(OC)cc1/C=N/n1c(C)nc2ccccc2c1=O	inactive
O=C1Nc2cnc(Cl)nc2Nc2ccccc21	inactive
COc1ccc(CN(C)C(=O)c2cc(-c3ccc(OC)c(OC)c3)nc3ccccc23)c(OC)c1	inactive
COc1ccc(-c2cc(C(=O)N(C)Cc3ccc(OC)c(OC)c3OC)c3ccccc3n2)cc1OC	inactive
COc1ccc(F)cc1C(=O)C1CCCN(C(=O)c2ccc(C(C)=O)s2)C1 (configuration not stated)	inactive
Clc1ccc(OCCn2ccnc2)c(Cl)c1	inactive
C=CCOc1cccc(C(=O)N2CCC(CCC(=O)NC3CC3)CC2)c1	inactive
COc1ccc(CCNc2ccncn2)cc1OC	inactive
Cc1cc2cc(C#N)c(N3CCOCC3)nc2cc1Cl	inactive
CCN1CCN(CCCNC(=O)c2ccc3c(c2)N(Cc2ccccc2)CCS3)CC1	inactive
Nc1[nH]c(C(=O)c2ccccc2)c(-c2c(F)cccc2F)c1C(=O)c1ccc(Cl)c(Cl)c1	inactive
Cc1cn(CC(C)C)c(=O)n(-c2ccccc2)c1=O	inactive
COc1ccc(CC(=O)OCC(=O)N2CCc3ccccc32)cc1OC	inactive
COc1cc2c(cc1OC)CN(C(=O)Cc1ccccc1)CC2	inactive

Compound	outcome
CC/C(O)=C1\C(=O)CC(C)(C)CC1=Nc1ccccc1C	inactive
CC(C)(C)c1ccc(C#C[C@@H]2C=C[C@H]3OC(=O)CC/C=C/CCC(=O)OC[C@H]3O2)cc1	inactive
CC1CCc2nc(N)c(C#N)c(-c3ccncc3)c2C1 (configuration not stated)	inactive
Cc1c(C=O)c2ccccn2c1C(=O)c1ccc(F)cc1	inactive
COc1ccccc1Nc1c2c(nc3ccc(N)cc13)CCCC2	inactive
CN(C)c1ccc(CC(=O)N2CCCCC2c2cc(C(=O)Nc3ccccc3Cl)no2)cc1 (configuration not stated)	inactive
O=C(O)CNS(=O)(=O)c1ccc2c(c1)Cc1cc(S(=O)(=O)NCC(=O)O)ccc1-2	inactive
CCc1cc2c(COC(=O)c3cccc(S(C)(=O)=O)c3)cc(=O)oc2cc1O	inactive
CCN(CC)C(=O)Cn1cc(C(=O)C(=O)N2CCN(Cc3ccccc3)CC2)c2ccccc21	inactive
Cc1ccc(-c2nc3c(=O)n(C)c4ccccc4c3o2)cc1	inactive
O=C(CC(c1ccccc1)c1ccco1)N1CCOCC1 (configuration not stated)	inactive
CC(C)CCC(O)(CCC(C)C)C(=O)NN1CCCCC1	inactive
COc1ccc(C2=NN(c3ccc(C(=O)O)cc3)C(c3ccc(OC)c(OC)c3)C2)cc1 (configuration not stated)	inactive
CCOc1cc(C2C3=C(CC(C)(C)CC3=O)Nc3n[nH]c(C)c32)ccc1O (configuration not stated)	inactive
CC(C)CCN1C(=O)CSCC1(C)C(=O)NC(C)C (configuration not stated)	inactive
CCCc1nnc2c(N(C)S(=O)(=O)c3ccc(C)cc3)nc3ccccc3n12	inactive
Cc1cc(=O)[nH]c2c1c(C)nn2C1CCCC1	inactive
N#Cc1sc2nc(C3CC3)cc(-c3ccccc3)c2c1N	inactive
COc1cc2c(cc1OC)C1=C(C#N)CCC(=NC(=O)c3ccco3)N1CC2	inactive
O=C(CN1C(=O)CCC1=O)Nc1cccc2c1C(=O)NC2=O	inactive
Cc1cc(-c2ccc(Br)cc2)n2nc(C)cc2n1	inactive
CSc1ncccc1C(=O)NCCc1ccccc1F	inactive
CCSc1nnc2ccc(-c3ccc(C)cc3)nn12	inactive
CSc1ccc2nnc(-c3cccc(F)c3)n2n1	inactive
